Screening results as filed in PubChem BioAssay.
D2 antagonist – HTS Assay for Allosteric Antagonists of the Human D2 Dopamine Receptor: Primary Screen for Antagonists; D(2) dopamine receptor (Homo sapiens), P14416; HEK293 TREx D2 cells, calcium flux, dopamine EC80; inhibition, % at 10 µM; actives 2% (n = 340,000); in the data active = inhibition above about 30%; inactive = below that, where a call was filed
Target sequence (P14416 whole entry, looked up): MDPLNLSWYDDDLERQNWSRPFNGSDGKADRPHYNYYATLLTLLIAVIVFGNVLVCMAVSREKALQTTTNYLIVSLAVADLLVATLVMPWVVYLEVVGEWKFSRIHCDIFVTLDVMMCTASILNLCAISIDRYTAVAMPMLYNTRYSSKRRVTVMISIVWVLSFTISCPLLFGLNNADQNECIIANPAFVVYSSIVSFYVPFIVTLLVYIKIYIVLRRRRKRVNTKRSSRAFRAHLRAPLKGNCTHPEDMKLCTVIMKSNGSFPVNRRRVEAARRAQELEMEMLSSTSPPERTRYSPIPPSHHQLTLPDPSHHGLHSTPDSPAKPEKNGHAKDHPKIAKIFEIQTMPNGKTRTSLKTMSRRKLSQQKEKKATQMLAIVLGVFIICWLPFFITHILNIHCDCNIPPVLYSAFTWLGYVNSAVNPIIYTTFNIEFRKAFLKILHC
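Overnight-induced (tetracycline, 30 C) HEK293 T-REx cells carrying force-coupled D2 receive a no-wash calcium dye, then compound, then EC80 dopamine at 180 s; signals are read kinetically throughout.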
D2 ag-1 – HTS Assay for Allosteric Agonists of the Human D2 Dopamine Receptor: Primary Screen for Agonists | D(2) dopamine receptor (Homo sapiens), P14416 | HEK293 T-REx D2 cells, calcium flux agonist mode | activation, % at 2 µM | actives 0.53% (n = 340,000) | AID 485358, 2010;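 active = activation over 3 SD above normal in the single-dose calcium agonist read, cut at about 30% in these data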
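Tetracycline-induced HEK293 Trex cells with D2 receptor force-coupled to calcium signaling, plated overnight at 30 C and loaded with no-wash calcium dye. Calcium flux read kinetically for 180 s after compound addition; responses flag agonists.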
D2 ag-2 – Beta-Arrestin HTS for Positive Allosteric Modulators of the Human D2 Dopamine Receptor: Agonists | D(2) dopamine receptor (Homo sapiens), P14416 | DiscoveRx PathHunter D2 beta-arrestin, luminescence, 90 min; 100% = 57 uM dopamine signal | activation, % (no concentration beside the values) | actives 0.084% (n = 360,000) | AID 624465, 2012; in the data active = activation above about 40%; inconclusive = between about 15% and that limit
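DiscoveRx PathHunter D2 beta-arrestin cells (2,100/well) attached overnight, then compound-stimulated 90 min at 37 C in HBSS/10 mM HEPES/0.1% Tween-20 buffer; beta-galactosidase complementation read by luminescence after 1 h at ambient temperature. Dopamine 57 uM final (EC100) as control.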
D2 PAM-1 – Beta-Arrestin HTS for Positive Allosteric Modulators of the Human D2 Dopamine Receptor: Potentiators | D(2) dopamine receptor (Homo sapiens), P14416 | DiscoveRx D2 beta-arrestin cells, luminescence, 90 min; 100% = 57 uM dopamine signal | potentiation, % (no concentration beside the values) | actives 0.23% (n = 360,000); in the data active = potentiation above about 50%; inconclusive = mostly about 30% to 49%
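PathHunter D2 cells, attached overnight at 37 deg C, received compound in DMSO plus dopamine at EC20 (50 nM final) for 90 min at 37 deg C. Beta-arrestin recruitment was read as luminescence after 1 h with detection reagent at ambient temperature.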
D2 PAM-2 – HTS Assay for Positive Allosteric Modulators of the Human D2 Dopamine Receptor: Primary Screen for Potentiators. D(2) dopamine receptor (Homo sapiens), P14416. HEK293 T-REx D2, calcium flux, EC20 dopamine potentiation. potentiation, % at 10 µM. actives 0.34% (n = 340,000). AID 485347, 2010;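 active = potentiation over 3 SD above the plate norm, cut at about 30% in these data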
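Tetracycline-induced HEK293 T-REx cells force-coupled to calcium signalling expressed D2; compounds were pin-added after a 10 s baseline, read kinetically 180 s, then an EC20 dopamine challenge followed with a further 180 s calcium read.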
D3 ag – qHTS of D3 Dopamine Receptor Agonist: D3 Dopamine Receptor B-arrestin Agonist Confirmatory Assay; shares compounds with D2 ag-1; DiscoveRx D3 beta-arrestin cells, luminescence, 90 min; Potency, µM (highest dose often 76.9 µM), hits mostly activators; actives 4% (n = 2,300); note: nearly all actives have a fitted effect of over 70% in size
D2 ag-3 – qHTS of D3 Dopamine Receptor Agonist: D2 Dopamine Receptor B-arrestin Agonist Counterscreen | actives 5.9% (n = 2,300) | DiscoveRx PathHunter D2 beta-arrestin, luminescence, 90 min; response scale: percent relative to full dopamine signal | shares compounds with D2 ag-1 | Potency, µM (top dose mostly 76.9 µM), hits mostly activators; note: nearly all actives have a fitted effect of over 70% in size
Hits are given with their value; n = inactive; u = inconclusive; x = no result shown. In the library only some 2.4% were active in any assay of this set; here they are far more common. Unless noted, calls come from the whole dose curve; as a rule, active = well fitted activation curve with a large enough effect; inconclusive = small, poorly fitted or top-dose-only effect; inactive = flat fitted curve, though single readings scatter.

SMILES	D2 antagonist	D2 ag-1	D2 ag-2	D2 PAM-1	D2 PAM-2	D3 ag	D2 ag-3
O=C(CSC1=NS(=O)(=O)c2cc(Cl)ccc2N1)NCCc1ccccc1	n	41	n	n	n	n	n
Cc1ccc(-c2[nH]ncc2CN2CCN(C(=O)c3cccs3)CC2)cc1C	66.5	76.6	n	n	n	u	n
CCN1CCN(CCCNC(=O)Cn2nc(C)n3c(cc4c(OC)cccc43)c2=O)CC1	x	n	x	x	n	x	x
Cn1cncc1C#Cc1ccc2cc(CCO)oc(=O)c2c1	n	n	n	n	n	n	n
Cc1c(C)n(C)c2ccc(C(=O)N3CCN(c4ccccn4)CC3)cc12	31	56	n	n	n	u	n
O=C(Nc1cc(Cl)cc(Cl)c1)c1ccc(F)c(S(=O)(=O)N2CCc3ccccc32)c1	x	n	x	x	n	x	x
COc1cc2c(cc1OC)C(c1cc3ccc(C)cc3[nH]c1=O)N(C(=O)c1ccco1)CC2 (stereo not given)	n	n	n	n	n	x	x
CC(C)(C)C1CCC(OCC(O)CN2CCN(c3ccccn3)CC2)CC1 (stereo not given)	63	62	u	n	n	0.63µM	20µM
O=C(c1ccc(OCC2CCCO2)cc1)N1CCN(S(=O)(=O)c2cccc(F)c2)CC1 (stereo not given)	n	n	n	n	n	n	n
COc1ccc(/C=C2\CCCC(C(=O)C(F)(F)F)=C2O)cc1	n	n	n	n	n	x	x
O=C(CCN1C(=O)COc2ccccc21)NCCN1CCN(c2ccccc2F)CC1	45	36	n	n	n	n	n
CC(=O)c1cccc(OCC(O)CN2CCN(C(=O)c3ccco3)CC2)c1 (stereo not given)	x	x	u	n	x	n	u
Cc1ccnc(NC(=O)CCCc2c[nH]c3ccccc23)c1	n	n	n	n	n	x	x
O=C(NC(Nc1nc2ccc([N+](=O)[O-])cc2s1)(C(F)(F)F)C(F)(F)F)c1ccccc1Cl	n	n	n	n	n	x	x
O=C(N[C@H]1CCC(=O)N(CCSc2ccc(Br)cc2)CC1)OCc1ccccc1	n	n	n	n	n	n	n
Nc1ccn(CC(=O)NCc2ccc3[nH]ccc3c2)c(=O)n1	n	n	n	n	n	n	u
CCCCNC(=O)C(CC)(ONc1ccccc1C(F)(F)F)c1ccccc1 (stereo not given)	n	n	n	n	n	n	n
CN(CCNC(=O)c1ccc(CS(=O)(=O)c2c(Cl)cccc2Cl)o1)CCc1ccccc1	n	31	n	n	n	n	n
COc1ccc([C@H]2CC(=O)C=C(c3cccc4c3Oc3ccccc3S4)C2)cc1OC	n	n	n	n	n	n	n
CC(=O)N1c2ccc(S(=O)(=O)N3CCC(C(=O)Nc4ncccc4C)CC3)cc2CC1C (stereo not given)	n	n	n	n	n	n	n
O=C(c1ccccc1OC(F)F)N1CCN(S(=O)(=O)c2ccc3c(c2)OCCCO3)CC1	n	n	n	n	n	n	n
COc1ccc(OC)c(/C=N/NC(=O)CCc2n[nH]c(=O)[nH]c2=O)c1	n	n	n	n	n	x	x
CS(=O)(=O)Nc1ccccc1C(=O)Nc1cc(Cl)cc(Cl)c1	n	n	n	n	n	n	n
Cc1ccc(C(=O)NCC(c2cccs2)S(=O)(=O)c2ccccc2)cc1C (stereo not given)	x	n	x	x	n	x	x
O=C(Nc1nc2ccccc2n1CCN1CCCC1)C1CCCCC1	n	n	n	n	n	x	x
SMILES	D2 antagonist	D2 ag-1	D2 ag-2	D2 PAM-1	D2 PAM-2	D3 ag	D2 ag-3
Cc1cccc(CSc2nnc([C@@H]3CCCN3C(=O)OC(C)(C)C)o2)c1	36	n	n	n	n	n	n
CCc1ccccc1NC(=O)C(=O)NCC(c1cccnc1)N1CCN(c2ccccc2F)CC1 (stereo not given)	x	n	x	x	n	x	x
O=C(NCCN1CCN(c2ccccc2)CC1)Nc1ccccc1Br	76.0	59.2	n	n	n	n	n
O=C(Nc1ccc2ccccc2c1)N1CCCN(CCOc2ccccc2)CC1	n	38.0	n	n	n	n	n
COCc1cc(C)nc(SCc2ccc(F)cc2)c1C#N	41.6	n	n	n	n	n	n
Cc1ccc(C(=O)CCC(=O)OCC(=O)NNC(=O)c2ccc([N+](=O)[O-])cc2)cc1	x	x	n	n	x	n	n
Cc1ccc(NC(=O)OCCN2CCN(Cc3ccccc3)CCC2=O)cc1	42.7	50.4	n	n	n	n	u
N#CCN=C(c1ccccc1)c1ccccc1	n	n	n	n	n	n	n
Cc1ccc(C(=O)N2CCN(Cc3ccccc3)CC2)o1	n	50	n	n	n	n	n
O=C(COC(=O)c1ccc(O)cc1)NCc1ccc2c(c1)OCO2	n	n	n	n	n	x	x
Cc1ccc(NC(=O)CN2C(=O)c3ccccc3S2(=O)=O)cc1C	n	n	n	n	n	x	x
O=C(NCCN1CCN(c2cccc(Cl)c2)CC1)c1ccc(CSc2nc3ccncc3[nH]2)cc1	86.2	45.9	n	n	n	22.4µM	u
CN(CC(=O)NCc1ccccc1)CC(=O)Nc1ccc(Cl)c(C(F)(F)F)c1	n	n	n	n	n	n	n
CC(C)C(C(=O)Nc1ccc(N2CCOCC2)cc1)N1C(=O)c2ccccc2C1=O (stereo not given)	n	n	n	n	n	n	n
Cc1oc(-c2ccc(C(=O)NCCN(C)C)cc2)nc1CS(=O)(=O)c1ccccc1	x	n	x	x	n	x	x
Cn1c(C=O)c(C#CC(C)(C)O)c2ccccc21	n	n	n	n	n	n	n
CCc1c(C)c2cc3c(c(C)c2oc1=O)OCN(CCc1ccccc1F)C3	x	n	x	x	n	x	x
CCOc1ccc(NC(=O)CC2C(=O)N(c3cccc(C)c3)C(=O)N2CCC2=CCCCC2)cc1 (stereo not given)	x	n	x	x	n	x	x
CC(=O)Nc1ccc(C2=CC(=O)CC(C)(C)C2)cc1	n	n	n	n	n	n	n
O=S(=O)(c1ccc(OCC(O)CN2CCN(c3ccc(F)cc3)CC2)cc1)N1CCOCC1 (stereo not given)	67	76	n	n	n	n	u
COc1ccc(N=C2S/C(=C\c3cc(C)n(C)c3C)C(=O)N2CC(C)C)cc1	n	n	n	n	n	x	x
O=C(CN1CCN(c2ccccc2F)CC1)Nc1ccccc1F	n	n	n	n	n	n	n
Cc1cc(CN2CCN(CC(=O)Nc3cc(Cl)ccc3-n3cncn3)CC2)no1	n	41.3	n	n	n	n	n
